Test results taken from PubChem BioAssay (Tox21).
Results filed as inconclusive are left out. Calls of active or inactive are those of the source. Unless noted, calls follow the shape of the dose curve; as a rule, active = well fitted curve in the direction sought with a large enough effect in the repeat runs; inconclusive = weak or mixed curves; inactive = no such curve, though single readings can be large; an effect the other way counts as inactive or inconclusive.

Tests used:
[1] = qHTS assay to identify small molecule antagonists of the retinoid acid receptor (RAR) signaling pathway - cell viability counter screen (AID 1159551); also: nearly all actives have a fitted effect of over 35% in size
Procedure, shortened: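 Cytotoxicity counter screen: ATP content quantified by CellTiter-Glo luminescence in C3RL4 cells treated 6 hr at 37 C with compound and retinol (1 uM final). Cells plated at 1,000/well and cultured overnight before dosing.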

[2] = qHTS assay to identify small molecule antagonists of the retinoic acid receptor (RAR) signaling pathway (AID 1159552; also: nearly all actives have a fitted effect of over 50% in size)
Procedure, shortened: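 Readout: luciferase luminescence, 30 min post-reagent at RT. Setup: C3RL4 RARE reporter cells, compounds plus retinol 1 uM final, 6 hr incubation at 37 C and 5% CO2.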

[3] = qHTS assay to identify small molecule agonists of the retinoic acid receptor (RAR) signaling pathway (AID 1159553)
Procedure, shortened: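 Luminescence was measured 30 min after luciferase reagent addition at room temperature. Before that, C3RL4 reporter cells (1,000 per well, plated overnight) were treated with compound for 6 hr at 37 C and 5% CO2.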

[4] = qHTS assay to identify small molecule antagonists of the estrogen related receptor (ERR) signaling pathway from Tox21 library - cell viability counter screen (AID 1224834); also: nearly all actives have a fitted effect of over 30% in size
Procedure, shortened: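 CellTiter-Fluor fluorescence, read after 30 min at 37 C, measures viability of ERR cells. Cells plated at 2,000/well and incubated 6 h before pin-tool compound addition, then exposed 17.5 hours at 37 C.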

[5] = target: Luciferin 4-monooxygenase (Photinus pyralis) (UniProt P08659); assay: qHTS assay to identify small molecule inhibitors of firefly luciferase (AID 1224835); also: nearly all actives have a fitted effect of over 25% in size
Luciferin 4-monooxygenase (Photinus pyralis), sequence (P08659 whole entry, looked up): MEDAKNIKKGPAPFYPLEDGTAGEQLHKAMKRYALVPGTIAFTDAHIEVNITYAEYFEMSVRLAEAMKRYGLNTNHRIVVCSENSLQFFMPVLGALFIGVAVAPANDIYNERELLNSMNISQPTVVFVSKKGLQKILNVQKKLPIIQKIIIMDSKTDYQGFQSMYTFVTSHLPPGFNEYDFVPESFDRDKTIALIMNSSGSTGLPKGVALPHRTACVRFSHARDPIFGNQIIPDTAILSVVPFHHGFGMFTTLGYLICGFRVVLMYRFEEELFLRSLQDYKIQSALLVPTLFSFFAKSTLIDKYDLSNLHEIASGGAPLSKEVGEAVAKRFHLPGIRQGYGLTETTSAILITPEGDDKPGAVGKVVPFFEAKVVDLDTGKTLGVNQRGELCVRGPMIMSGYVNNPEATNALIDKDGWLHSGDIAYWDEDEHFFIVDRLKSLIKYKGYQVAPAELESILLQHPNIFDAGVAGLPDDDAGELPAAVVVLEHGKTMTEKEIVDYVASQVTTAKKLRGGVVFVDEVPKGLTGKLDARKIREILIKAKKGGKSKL
Procedure, shortened: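 Inhibition of purified Photinus luciferase is measured by luminescence. Substrate levels (D-luciferin, ATP) sit at their KM values. Each compound is tested in a concentration series.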

[6] = qHTS assay to identify small molecule agonists of the constitutive androstane receptor (CAR) signaling pathway - cell viability counter screen (AID 1224836); also: nearly all actives have a fitted effect of over 45% in size
Procedure, shortened: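 Compound titrations (15 concentrations) went onto HepG2-CYP2B6-hCAR cells 4 h after seeding, alongside PK11195 at a final 0.75 uM; a 23 h, 37 C/5% CO2 incubation preceded CellTiter-Fluor viability measurement.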

[7] = qHTS assay to identify small molecule antagonists of the constitutive androstane receptor (CAR) signaling pathway - cell viability counter screen (AID 1224837); also: nearly all actives have a fitted effect of over 45% in size
Procedure, shortened: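 Cytotoxicity counter-screen: CellTiter-Fluor fluorescence after 23 h compound exposure (15-point qHTS) in double-stable HepG2-CYP2B6-hCAR cells, with 50 nM CITCO added.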

[8] = target: Nuclear receptor subfamily 1 group I member 3 (Homo sapiens) (UniProt Q14994); assay: qHTS assay to identify small molecule agonists of the constitutive androstane receptor (CAR) signaling pathway (AID 1224839);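 also: HepG2 cells stably carrying human CAR and a CYP2B6 luciferase reporter; nearly all actives have a fitted effect of over 15% in size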
Nuclear receptor subfamily 1 group I member 3 (Homo sapiens), sequence (Q14994 whole entry, looked up): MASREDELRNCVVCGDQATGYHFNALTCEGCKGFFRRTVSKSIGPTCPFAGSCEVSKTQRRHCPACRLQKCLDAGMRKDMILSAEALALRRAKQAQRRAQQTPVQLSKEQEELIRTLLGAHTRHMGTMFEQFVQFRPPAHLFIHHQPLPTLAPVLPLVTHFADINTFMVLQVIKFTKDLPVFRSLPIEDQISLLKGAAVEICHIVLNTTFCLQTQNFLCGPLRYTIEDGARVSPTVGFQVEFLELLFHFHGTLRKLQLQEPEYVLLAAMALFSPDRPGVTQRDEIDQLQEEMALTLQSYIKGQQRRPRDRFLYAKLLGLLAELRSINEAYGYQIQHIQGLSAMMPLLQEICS
Procedure, shortened: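 In this screen, CAR-driven CYP2B6 promoter activity is measured by luminescence in HepG2-CYP2B6-hCAR cells after 24 h with test compounds and 0.75 uM PK11195 (final concentration).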

[9] = qHTS assay to identify small molecule antagonists of the estrogen related receptor signaling pathway with the pleiotropic PPARgamma coactivator (PGC) from Tox21 10K library - cell viability counter screen (AID 1224840; active = well fitted cell-killing curve with a large enough effect in the repeat runs, not every such curve was filed as active; also: nearly all actives have a fitted effect of over 40% in size)
Procedure, shortened: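 Counter-screen for cytotoxicity: after 17.5 h compound exposure at 37 C, CellTiter-Fluor reagent added to PGC/ERR cells for 30 min and fluorescence read. Cells were seeded at 2,000 per well 6 h before dosing.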

[10] = target: Thyrotropin receptor (Homo sapiens) (UniProt P16473); assay: qHTS assay to identify small molecule agonists of the thyroid stimulating hormone receptor (TSHR) signaling pathway (AID 1224843; calls by dose curve; also: nearly all actives have a fitted effect of over 45% in size)
Thyrotropin receptor (Homo sapiens), sequence (P16473 whole entry, looked up): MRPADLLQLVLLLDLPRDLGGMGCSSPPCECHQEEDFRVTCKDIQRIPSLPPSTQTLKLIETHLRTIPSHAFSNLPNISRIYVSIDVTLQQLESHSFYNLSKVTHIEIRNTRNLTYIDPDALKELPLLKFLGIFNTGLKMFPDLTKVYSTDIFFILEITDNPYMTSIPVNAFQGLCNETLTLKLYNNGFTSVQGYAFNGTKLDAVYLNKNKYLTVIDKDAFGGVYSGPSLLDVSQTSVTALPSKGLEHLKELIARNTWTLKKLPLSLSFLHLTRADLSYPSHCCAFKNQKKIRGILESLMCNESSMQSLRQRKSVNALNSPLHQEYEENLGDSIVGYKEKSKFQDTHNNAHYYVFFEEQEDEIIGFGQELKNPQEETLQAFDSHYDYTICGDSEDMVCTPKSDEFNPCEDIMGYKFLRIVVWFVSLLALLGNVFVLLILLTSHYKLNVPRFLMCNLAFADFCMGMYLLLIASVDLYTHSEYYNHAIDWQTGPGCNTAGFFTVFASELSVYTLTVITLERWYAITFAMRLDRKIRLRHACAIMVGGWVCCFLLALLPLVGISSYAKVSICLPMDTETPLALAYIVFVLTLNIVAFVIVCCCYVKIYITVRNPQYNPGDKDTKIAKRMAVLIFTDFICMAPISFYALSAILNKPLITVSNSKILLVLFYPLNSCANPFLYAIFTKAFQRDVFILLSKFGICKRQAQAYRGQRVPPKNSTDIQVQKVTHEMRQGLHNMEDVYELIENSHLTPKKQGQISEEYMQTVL
Procedure, shortened: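 Agonist activity read as cAMP rise via d2/cryptate HTRF competition, 1 h room-temperature detection, in HEK293 cells expressing TSHR. Fifteen-point titrations, each run in triplicate, with a 30 min room-temperature incubation beforehand.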

[11] = qHTS assay to identify small molecule agonists of the hypoxia (HIF-1) signaling pathway - cell viability counter screen (AID 1224844; calls by dose curve; also: nearly all actives have a fitted effect of over 50% in size)
Procedure, shortened: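 Cytotoxicity measured by CellTiter-Glo ATP luminescence in the wells also read for beta-lactamase signal. Cells were HRE-bla ME-180 (2,000/well, 0.5% dialyzed FBS), exposed to compounds for 17 h at 37C.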

[12] = qHTS assay to identify small molecule agonists of H2AX (AID 1224845; active = well fitted activation curve with a large enough effect in the signal ratio in the repeat runs, not every such curve was filed as active; the % refers to the signal ratio)
Procedure, shortened: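 Phospho-H2AX Ser139 measured by HTRF (ex 320 nm; em 665 and 620 nm) after 24 hr antibody incubation. Compounds, 15 concentrations, 0.76% DMSO, were applied to CHO-K1 cells for 3hr at 37C before lysis.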

[13] = qHTS assay to identify small molecule agonists of the hypoxia (HIF-1) signaling pathway (AID 1224846; active = well fitted activation curve with a large enough effect in the signal ratio in the repeat runs, not every such curve was filed as active; the % refers to the signal ratio)
Procedure, shortened: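 Compounds added to ME-180 cells carrying hypoxia-response-element beta-lactamase reporter (0.5% dialyzed FBS, 5 h preplating), 17 h at 37C; agonist activity detected by CCF4-AM B/G FRET read-out.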

[14] = qHTS assay to identify small molecule agonists of H2AX - cell viability counter screen (AID 1224847; calls by dose curve; also: top concentration of the series differs between compounds; nearly all actives have a fitted effect of over 30% in size)
Procedure, shortened: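 Read-out: CellTiter-Glo luminescence, 30 min RT. Cells: wild-type CHO-K1, 1000/well, 10% FBS, plated overnight at 37C. Treatment: 15 concentrations, 3 hr, 37C, 0.76% DMSO.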

[15] = qHTS RealTime-Glo MT Cell Viability Assay in HepG2 cells - 24 hour (AID 1224867); also: nearly all actives have a fitted effect of over 50% in size
Procedure, shortened: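 Real-time, nonlytic viability: 600 HepG2 cells/well mixed with NanoLuc enzyme plus prosubstrate; 5 h settle, compound (DMSO) added by pintool; luminescence monitored over 40 h at 37 C.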

[16] = qHTS assay to identify small molecule antagonists of the estrogen related receptor (ERR) signaling pathway from Tox21 library (AID 1224848); also: nearly all actives have a fitted effect of over 50% in size
Procedure, shortened: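 Luciferase luminescence (ONE-Glo, 30 min room temperature) was the read-out. Cells of the NTP-supplied ERR line, 2,000 per well, were given 6 h at 37 C before compound addition in DMSO and 18 h exposure at 37 C.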

[17] = qHTS assay to identify small molecule agonists of the estrogen related receptor (ERR) signaling pathway from Tox21 library (AID 1224849; calls by dose curve; also: nearly all actives have a fitted effect of over 15% in size); details: ERR reporter cell line, ONE-Glo luciferase, 18 h; at 92.4 µM (top of the series) unless noted
Procedure, shortened: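 Luminescent agonist read-out (One-Glo, 30-minute room-temperature incubation) following 18-hour compound treatment at 37 C of the ERR cell line, which had been plated 6 hours before dosing.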

[18] = qHTS assay to identify small molecule agonists of the estrogen related receptor signaling pathway with the pleiotropic PPARgamma coactivator (PGC) from Tox21 10K library (AID 1224842); also: nearly all actives have a fitted effect of over 15% in size
Procedure, shortened: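 Luminescence from One-Glo (30 min, room temperature) measured after PGC/ERR cells had 18 h at 37 C with pinned compound (23 nL in DMSO). Cells had been seeded at 2,000 per well and pre-incubated 6 h.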

[19] = qHTS assay to identify small molecule antagonists of the estrogen related receptor signaling pathway with the pleiotropic PPARgamma coactivator (PGC) from Tox21 10K library (AID 1224841; call rule not given here)
Procedure, shortened: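 Luminescence (One-Glo, 30 min at room temperature) after 18 h compound treatment at 37 C of PGC/ERR reporter cells plated at 2,000 cells/well and settled 6 h beforehand.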

[20] = target: Nuclear receptor subfamily 1 group I member 3 (Homo sapiens) (UniProt Q14994); assay: qHTS assay to identify small molecule antagonists of the constitutive androstane receptor (CAR) signaling pathway (AID 1224838);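 also: HepG2 cells stably expressing hCAR with CYP2B6 luciferase reporter stimulated by CITCO; nearly all actives have a fitted effect of over 40% in size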
Procedure, shortened: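 Antagonism measured as luciferase signal (ONE-Glo, 30 min, room temperature) in CAR-stimulated cells: HepG2-CYP2B6-hCAR double-stable line exposed 24 hr at 37 C to compound in a 15-point series plus 50 nM CITCO.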
% is scaled to controls: 0 for no effect and ±100 for the full control effect.

Clc1cc(Cl)c(Cl)c(Cl)c1Cl
inactive: outcome [1] | outcome [2] | Potency [3] | outcome [4] | Potency [5] | outcome [6] | outcome [7] | Potency [8] | outcome [9] | Potency [10] | outcome [11] | outcome [12] | outcome [13] | outcome [14] | outcome [15]

CN(C)CCC[C@@]1(c2ccc(F)cc2)OCc2cc(C#N)ccc21
inactive: outcome [1] | outcome [2] | Potency [3] | outcome [4] | Potency [5] | outcome [6] | outcome [7] | Potency [8] | outcome [9] | Potency [10] | outcome [11] | outcome [12] | outcome [14] | outcome [16] | activity change, positive = activation [17] -3.55% [at 42.5 µM] | outcome [15]

N=C(N)N1CCc2ccccc2C1
inactive: activity change, negative = cytotoxicity [1] -0.951% [at 8.39 µM] | activity, negative = inhibition [2] -2.43% [at 8.39 µM] | activation [3] -0.224% [at 8.36 µM] | viability change, negative = cytotoxic [4] 2.84% [at 8.39 µM] | activity change, negative = inhibition [5] -2.87% [at 10.5 µM] | viability change, negative = cytotoxic [6] -1.33% [at 8.39 µM] | activity change, negative = cytotoxicity [7] 1.11% [at 8.39 µM] | viability change, negative = cytotoxic [9] -0.866% [at 8.39 µM] | activation [18] 0.335% [at 8.39 µM] | activation [10] -1.09% [at 8.39 µM] | activity change, negative = cytotoxicity [11] 5.71% [at 6.97 µM] | activation (H2AX phosphorylation) [12] 0.461% [at 14 µM] | activity change, negative = cytotoxicity [14] 1.46% [at 14 µM] | activity change, positive = activation [17] 1.78% [at 8.39 µM] | activity change, negative = cytotoxicity [15] -0.623% [at 6.97 µM]

O=C[C@@H](O)[C@H](O)[C@H](O)CO
inactive: outcome [1] | outcome [2] | Potency [3] | outcome [4] | Potency [5] | outcome [6] | outcome [7] | Potency [8] | outcome [9] | Potency [10] | outcome [11] | outcome [12] | outcome [13] | outcome [14] | outcome [15]

CCCc1ccc(O)c(OC)c1
inactive: outcome [1] | outcome [2] | Potency [3] | outcome [4] | Potency [5] | outcome [6] | outcome [7] | Potency [8] | outcome [9] | Potency [10] | outcome [11] | outcome [12] | outcome [13] | outcome [14] | outcome [15]

CC(C)(C)c1ccc(N)cc1
inactive: outcome [1] | outcome [2] | Potency [3] | outcome [4] | Potency [5] | outcome [6] | outcome [7] | Potency [8] | outcome [9] | Potency [19] | outcome [11] | outcome [12] | outcome [13] | outcome [14] | outcome [16] | outcome [15]

Cc1ccc2cccnc2c1
inactive: outcome [1] | outcome [2] | Potency [3] | outcome [4] | Potency [5] | outcome [6] | outcome [7] | outcome [20] | Potency [8] | outcome [9] | outcome [11] | outcome [12] | outcome [14] | outcome [15]

Cc1ccc(Br)cc1
inactive: outcome [1] | outcome [2] | Potency [3] | outcome [4] | Potency [5] | outcome [6] | outcome [7] | Potency [8] | outcome [9] | Potency [10] | outcome [11] | outcome [12] | outcome [13] | outcome [14] | outcome [15]

CN1C(CCl)Nc2cc(Cl)c(S(N)(=O)=O)cc2S1(=O)=O (stereo not drawn)
inactive: outcome [1] | outcome [2] | Potency [3] | outcome [4] | Potency [5] | outcome [6] | outcome [7] | Potency [8] | outcome [9] | Potency [19] | Potency [18] | outcome [11] | outcome [12] | outcome [13] | outcome [14] | activity change, positive = activation [17] 0.151% [at 42.5 µM] | outcome [15]
